Compounds with a hit are over-represented: about 3.4% of the library has one in this group of screens.
FBW7 activator = FBW7 E3 ligase activators, primary screen, biochemical, AlphaScreen, human. F-box/WD repeat-containing protein 7 (Homo sapiens), Q969H0. normalized activity (activation), % at 26.1 µM. hit rate 0.13% among 650,000. AlphaScreen FBW7–phospho-cyclin E peptide binding, activator screen; in the data active means normalized activity above about 1.9%;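 further: purified mutant Fbw7 with reduced substrate affinity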
Target sequence (Q969H0 whole entry, looked up): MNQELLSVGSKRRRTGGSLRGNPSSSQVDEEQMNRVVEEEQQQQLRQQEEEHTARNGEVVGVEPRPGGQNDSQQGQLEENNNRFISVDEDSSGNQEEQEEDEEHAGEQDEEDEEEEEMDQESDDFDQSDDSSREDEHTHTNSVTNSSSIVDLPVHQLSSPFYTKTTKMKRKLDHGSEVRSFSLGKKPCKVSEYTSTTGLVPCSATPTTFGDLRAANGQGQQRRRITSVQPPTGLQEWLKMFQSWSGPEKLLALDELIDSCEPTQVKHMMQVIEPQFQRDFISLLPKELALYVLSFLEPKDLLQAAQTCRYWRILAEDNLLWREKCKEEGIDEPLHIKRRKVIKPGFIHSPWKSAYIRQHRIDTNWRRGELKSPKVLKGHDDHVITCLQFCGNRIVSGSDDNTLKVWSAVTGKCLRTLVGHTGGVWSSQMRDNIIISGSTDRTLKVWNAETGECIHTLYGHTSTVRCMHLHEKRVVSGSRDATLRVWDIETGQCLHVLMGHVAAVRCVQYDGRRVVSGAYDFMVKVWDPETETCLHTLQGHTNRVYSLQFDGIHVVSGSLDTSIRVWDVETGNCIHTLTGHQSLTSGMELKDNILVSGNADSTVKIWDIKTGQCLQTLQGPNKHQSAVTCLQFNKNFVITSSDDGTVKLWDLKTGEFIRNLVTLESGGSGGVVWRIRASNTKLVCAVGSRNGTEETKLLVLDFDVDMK
MITF inh = MITF inhibitors, primary screen, biochemical, AlphaScreen, human; Microphthalmia-associated transcription factor (Homo sapiens), O75030; AlphaScreen MITF homodimerization, bead proximity signal; inhibition, % at 2.6 µM; hit rate 0.91% among 650,000; in the data active means inhibition above about 50%;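 further: 0% = vehicle wells with protein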
GPR151 activ = activators of human GPR151, primary screen, cell-based, PathHunter beta-arrestin, luminescence. G-protein coupled receptor 151 (Homo sapiens), Q8TDV0. PathHunter beta-arrestin GPR151 cells. hit rate 1% among 650,000. activation, % at 11.2 µM; in the data active means activation above about 4.9%;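 further: 0% = median of compound wells and 100% = cells with positive control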
TEAD-YAP block = TEAD-YAP interaction inhibition, primary screen, TEAD-YAP interaction inhibitor project, luminescence, HEK-TIYL cells | TEAD-Gal4/YAP UAS-luciferase luminescence | inhibition, % at 9.12 µM | hit rate 1.4% among 640,000 | AID 1259422, 2018; in the data active means inhibition above about 32%;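 further: 0% = median of test compound wells and 100% = reference inhibitor wells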
GPR151 conf act = GPR151 activators, triplicate retest, confirmation, cell-based, PathHunter beta-arrestin, luminescence; shares compounds with GPR151 activ; GPR151 PathHunter beta-arrestin cells, 90 min; % of EA-reagent control over plate median; activation, % at 11.2 µM; 6,700 tested, under 10 active; AID 1508609, 2020;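 active means mean percent activation across replicates above the confirmation screen cutoff of 4.91%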
GPR119 counter = GPR119 activators in beta-arrestin cells, counter-screen for GPR151 activator project, cell-based, PathHunter beta-arrestin, luminescence, triplicate; shares compounds with GPR151 activ; 90 min; 0 = compound-well median, 100 = enzyme-acceptor control; activation, % at 11.2 µM; hit rate 0.3% among 6,700; AID 1508611, 2020;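 active means mean percent activation in the counterscreen above 29.09%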;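 further: counterscreen on off-target GPR119 to flag nonselective hits from the GPR151 activator screen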
* hit, by the source's call; · = no result given.

SMILES	FBW7 activator	MITF inh	GPR151 activ	TEAD-YAP block	GPR151 conf act	GPR119 counter
CN(CCCNC(=O)CCn1c(=O)c2cccn2c2cccnc21)C1CCCCC1	0.2	-3.4	5.3*	0.8	0.8	-5.5
O=C(Nc1cccc(-c2nc3ccccc3s2)c1)c1ccccc1	0.2	12.5	1.7	2.6	·	·
O=C(NCc1ccccc1)C1CCN(c2ccc(Nc3ccc(-n4ccnc4)cc3)nn2)CC1	-0.1	10.6	-1.9	2.0	·	·
O=C(CCc1nnc(Cc2ccc3c(c2)OCO3)o1)NCCCC1CCCC1	0.0	0.2	6.9*	-2.0	-0.7	-1.4
CCCN1C(=O)/C(=C2\SC(=S)N(CCOC)C2=O)c2ccccc21	0.0	10.9	5.6*	7.6	0.6	-3.9
Cc1cccc(C2=Nc3ccccc3N=C(c3ccccc3O)C2)c1	0.3	10.0	1.3	-4.3	·	·
CCCCCC(O)CCC(=O)NNC(=S)Nc1ccccc1 (centres undefined)	0.3	6.8	0.5	1.9	·	·
CCCC(=O)Nc1nn2c(CC(C)C)nnc2s1	-0.2	-2.4	7.1*	-4.9	0.9	1.4
O=Cc1ccc(-c2nccnc2NS(=O)(=O)c2cccc(Cl)c2)cc1	-0.1	7.6	5.0*	9.1	-0.4	-6.5
Cc1ccc(SCCC(=O)Nc2ccc(S(=O)(=O)N3CCCC3)cc2)cc1	-0.1	-7.9	1.4	4.8	·	·
Cc1ccccc1OCCCC(=O)Nc1nnc(C(C)C)s1	0.1	-13.7	1.5	6.5	·	·
COc1cc(OC)c(OC)cc1CN1CCSCC1	-0.1	40.4	0.3	-5.1	·	·
O=C(NCCCCN1CCOC(c2ccccc2)C1)C12CC3CC(CC(C3)C1)C2 (centres undefined)	0.0	4.0	1.9	-6.0	·	·
O=S(=O)(c1ccccc1)N1N=C(c2ccccc2)CC1c1ccco1 (centres undefined)	0.2	10.1	5.4*	20.5	0.0	-2.4
COC(=O)c1c(NC(=O)CSc2nnc3nc(C)cc(C)n23)sc2c1CCCCC2	-0.1	6.2	1.2	10.2	·	·
CCc1ccccc1-n1c(C)c(C)n2c3c(=O)n(CC)c(=O)n(C)c3nc12	0.0	4.3	5.1*	8.3	0.9	2.8
CCOC(=O)c1sc2nc(SCC(=O)c3ccc(Cl)cc3)n(Cc3cccs3)c(=O)c2c1C	0.0	-11.6	5.1*	9.7	1.2	7.8
CC(=O)Nc1ccc(C(=O)N2CCC(C)CC2)cc1	-0.1	-8.6	0.9	0.0	·	·
O=C(O)c1ccc2c(c1)C1C=CCC1C(C(=O)O)N2 (centres undefined)	-0.8	25.0	-0.4	5.4	·	·
Fc1ccc(C2=CC(c3ccccc3)n3nnnc3N2)cc1 (centres undefined)	-0.1	-5.0	0.6	-18.2	·	·
Cc1csc2ncc(C(=O)N3CCc4ccccc43)c(=O)n12	0.2	6.8	7.9*	-15.4	2.3	-2.3
O=C(O)c1cc([N+](=O)[O-])cc2c1-c1ccc([N+](=O)[O-])cc1/C2=N\O	0.2	17.6	0.2	1.4	·	·
COc1ccc(Br)cc1/C=N/NC(=O)C(=O)N1CCCC1	0.2	17.9	1.8	11.9	·	·
CCOC(=O)c1ccc(N2C(=O)CC(NCc3ccc(N4CCCC4=O)cc3)C2=O)cc1 (centres undefined)	-0.4	4.2	0.7	13.8	·	·
COCCNC(=O)/C(C#N)=C/c1c(Oc2cccc(C)c2)nc2c(C)cccn2c1=O	-0.1	-0.5	6.1*	4.5	1.2	1.5
SMILES	FBW7 activator	MITF inh	GPR151 activ	TEAD-YAP block	GPR151 conf act	GPR119 counter
CCOc1cc(Br)c(/C=C/C(=O)O)cc1OC	0.1	10.3	5.3*	-0.7	-0.3	-7.3
Cc1cccc(NC(c2cccnc2)c2ccc3ccc(C)nc3c2O)n1 (centres undefined)	-0.2	13.8	1.5	22.2	·	·
COc1ccc(S(=O)(=O)NC(C)C(=O)Nc2ccccc2)cc1 (centres undefined)	0.2	16.4	0.0	0.5	·	·
CSc1nnc(C)c(=O)n1COC(=O)c1cccc(C)c1	-0.4	-11.6	-2.4	7.3	·	·
O=C(CN1C(=O)NC2(CCc3ccccc32)C1=O)Nc1nc(-c2ccc(F)cc2)cs1 (centres undefined)	-0.1	-1.8	2.0	7.7	·	·
CCn1c2ccccc2c2cc(CNCc3ccccc3OC)ccc21	-0.2	28.4	1.8	2.7	·	·
Cc1cccc(C)c1-n1c(=S)sc2c(=O)n(-c3ccccc3)c(SCC(=O)c3ccccc3)nc21	0.1	-9.9	6.1*	-3.2	0.2	-2.5
O=C(Nc1nc2ccccc2s1)c1ccc(N2C(=O)c3ccccc3C2=O)cc1	-0.1	0.3	-1.2	-64.1	·	·
CCCC(C)NC(=O)Cn1nnc2ccccc2c1=O (centres undefined)	0.1	9.5	-1.7	-7.4	·	·
CS(=O)(=O)NCCC(c1ccccc1)c1ccccc1	-0.2	-2.8	1.5	-8.2	·	·
Cc1cc(C)c(S(=O)(=O)Nc2ccc(O)c(C(=O)O)c2)cc1C	-0.1	1.4	10.3*	0.0	1.0	-1.9
Cc1nc(-c2ccc(S(=O)(=O)N3CCOCC3)cc2)cs1	0.0	3.8	8.6*	0.5	0.3	2.2
CCC(=O)N(CCCN(C)C)c1nc(-c2ccc(Cl)cc2)cs1	-0.1	-9.2	6.0*	-3.4	1.2	10.4
CCN(CC)CCCN1C(=O)C(C)SC1c1ccccc1[N+](=O)[O-] (centres undefined)	0.0	9.5	12.5*	4.2	1.3	9.4
CCCCOc1ccc(C2=N/C(=C\c3c(OC)ccc4ccccc34)C(=O)O2)cc1	-0.1	-3.6	0.9	0.1	·	·
Cc1cccn2c(=O)c3cc(C#N)c(=N)n(C(C)C)c3nc12	-0.2	-15.3	0.3	-4.7	·	·
CCOc1cc(C(=O)N2CCCC2)cc(Cl)c1OC	0.1	-9.1	-0.8	0.0	·	·
CCCN=C(CC)C1=C(O)CC(C)(C)CC1=O	0.1	-14.9	5.4*	-3.2	-0.7	-3.5
O=C(O)/C(=C/c1cccc([N+](=O)[O-])c1)c1cccc2ccccc12	-0.1	0.6	0.3	-2.6	·	·
Cc1ccc([N+](=O)[O-])cc1-c1ccc(/C=C2\C(=N)N3N=CSC3=NC2=O)o1	0.2	3.2	-0.3	7.6	·	·
CCn1c(C(=O)O)c(CNCCc2ccco2)c2ccc(OC)cc21	0.4	11.0	-0.9	8.5	·	·
CC(C)N(CCNc1nc(Nc2cccc(N(C)C)c2)nc2c1ncn2-c1ccsc1)C(C)C	0.0	8.7	5.7*	1.9	-0.8	-13.2
CCN(CC)C(=O)c1ccc2c(=O)n(-c3ccc(F)cc3)c(=S)[nH]c2c1	-0.1	-14.6	5.0*	17.2	-0.3	-18.4

Assay outcomes as filed in PubChem.
